About 1,600 (2.2%) of roughly 72,000 compounds were called active. The entries come from a sample that favours actives as a whole. Values without a mark were called inactive. Calls come from the whole dose curve; as a rule, active = well fitted inhibition curve with a large enough effect; inconclusive = small, poorly fitted or top-dose-only effect; inactive = flat fitted curve, though single readings scatter.
% is set by controls: 0 for no effect and ±100 for the full control effect; potency is the fitted concentration of half-maximal effect.

Chain of Luciferin 4-monooxygenase (Photinus pyralis) (P08659 whole entry, looked up): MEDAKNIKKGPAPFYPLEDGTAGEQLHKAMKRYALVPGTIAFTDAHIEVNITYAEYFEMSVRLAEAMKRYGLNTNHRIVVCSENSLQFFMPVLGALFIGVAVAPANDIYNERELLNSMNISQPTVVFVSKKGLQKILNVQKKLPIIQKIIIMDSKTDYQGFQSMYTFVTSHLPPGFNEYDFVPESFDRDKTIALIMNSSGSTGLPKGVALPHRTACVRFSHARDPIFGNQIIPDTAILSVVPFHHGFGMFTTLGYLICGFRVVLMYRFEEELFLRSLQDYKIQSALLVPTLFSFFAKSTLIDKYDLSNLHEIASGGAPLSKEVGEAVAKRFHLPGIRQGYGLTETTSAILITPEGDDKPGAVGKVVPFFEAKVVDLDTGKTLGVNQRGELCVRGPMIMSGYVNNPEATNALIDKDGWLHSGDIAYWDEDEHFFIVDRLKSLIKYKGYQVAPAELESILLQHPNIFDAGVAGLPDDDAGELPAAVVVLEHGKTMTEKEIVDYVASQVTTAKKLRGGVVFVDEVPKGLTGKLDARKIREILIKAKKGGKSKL

The experiment deals with Luciferin 4-monooxygenase (Photinus pyralis) (UniProt P08659). As to the kind of experiment: qHTS Assay for Inhibitors of Firefly Luciferase. Note: nearly all actives have a fitted effect of over 40% in size. The following applies: purified firefly luciferase, luminescence, 8 min; series mostly up to 57.1 µM; activity change, negative = inhibition: at the top concentration. The protocol:
To aid in the interpretation of high-throughput screening (HTS) results derived from luciferase-based assays, we used quantitative HTS, an approach that defines the concentration-response behavior of each library sample, to profile the ATP-dependent luciferase from Photinus pyralis against more than 72 000 samples. Luciferase (PKLight, Cambrex Corporation) was assayed for its ability to generate light using ATP and luciferin as substrates. The ATP concentration in the assay (10 uM) was within the linear range of enzyme activity for the assay conditions used. See following reference for further details: [1] Auld DS, Southall NT, Jadhav A, Johnson RL, Diller DJ, Simeonov A, Austin CP, Inglese J. Characterization of chemical libraries for luciferase inhibitory activity. J Med Chem. 2008 Apr 24;51(8):2372-86. Auld DS, Zhang YQ, Southall NT, Rai G, Landsman M, Maclure J, Langevin D, Thomas CJ, Austin CP, Inglese J. A Basis for Reduced Chemical Library Inhibition of Firefly Luciferase Obtained from Directed Evolution. J. Med. Chem., 2009, 52 (5), pp 1450#1458 [3] Auld DS, Thorne N, Nguyen DT, Inglese J. A specific mechanism for nonspecific activation in reporter-gene assays. ACS Chem Biol. 2008 Aug 15;3(8):463-70. Auld DS, Thorne N, Maguire WF, Inglese J. Mechanism of PTC124 activity in cell-based luciferase assays of nonsense codon suppression. Proc Natl Acad Sci U S A. 2009 Mar 3;106(9):3585-90. Inglese J, Auld DS, Jadhav A, Johnson RL, Simeonov A, Yasgar A, Zheng W, Austin CP. Quantitative high-throughput screening: a titration-based approach that efficiently identifies biological activities in large chemical libraries. Proc Natl Acad Sci U S A. 2006 Aug 1;103(31):11473-8.
Four uL of substrate mix (final concentration, 50 mM imidazole pH 7.2, 50 mM KCl, 7 mM MgCl2, 10 uM ATP, 0.01% Tween 20, 0.05% BSA) was dispensed into white 1536 well plates. Twenty-three nL of compound was delivered by a pin tool and 2 uL of luciferase detector mix (PKLight, Cambrex) was added. Following 8-minute incubation at ambient temperature, luminescence was measured by a ViewLux (Perkin Elmer) at 5 seconds exposure/plate.
(In general: Quantitative high-throughput screening tests each substance at several concentrations.)
On to `Cc1cccc(-n2ncc3c(N4CCc5ccccc54)ncnc32)c1`, for which the “activity change, negative = inhibition” value is 0.441%.
With `CC(C)C(=O)Nc1cccc(C(=O)Nc2ccc3c(c2)OCO3)c1`, the Potency is 15.8 µM (active).
For `c1ccc(-n2ncc3c2ncn2c(C4CCCCC4)nnc32)cc1`, the “activity change, negative = inhibition” value is 0.168%.
On to `COc1ccc(-c2nnc(SCC(=O)c3cccs3)o2)c(OC)c1`, for which the Potency was 12.6 µM (active).
`COc1ccc(N2CCN(C(=O)CSc3ncnc4c3cnn4-c3ccc(OC)cc3)CC2)cc1`: the “activity change, negative = inhibition” value was -3.13%.
For the compound `COc1ccc2c(c1)C=CC1(O2)N(CCO)c2ccccc2C1(C)C` (stereo not drawn), the “activity change, negative = inhibition” value was -3.19%.
On to `CCOC(=O)c1cc(-c2nnc(-c3cc(OC)c(OC)c(OC)c3)o2)c(C)nc1C`, for which the “activity change, negative = inhibition” value was 0.0559%.
On to `CC(=O)c1c(C)n(-c2ccc(N(C)C)cc2)c2ccc(OCC(N)=O)cc12`, for which the “activity change, negative = inhibition” value is 1.64%.
Regarding `N#CC1=C(N)C(C#N)(C#N)[C@H](c2ccsc2)[C@H]2COCC=C12`, the “activity change, negative = inhibition” value was 5.37%.
With `Cn1c(-c2ccc(C(=O)c3ccccc3)s2)nc2ccccc21`, the Potency was 2.51 µM (active).
As to `Cn1c(CNC(=O)C(C)(C)C)nc2ccccc21`, the “activity change, negative = inhibition” value was 1.81%.
Turning to `Cc1nn2c3ccccc3nc2n(C)c1=O`, the “activity change, negative = inhibition” value is 0.967%.
Still for that read-out and setting: with `Cn1c(=O)c2c(n(Cc3ccccc3)c1=O)NC(=O)C2CC(=O)N1CCc2ccccc2C1` (stereo not drawn) the figure was 4.38%.
As to `Cc1cc(Cl)c(S(=O)(=O)Nc2ccc3c(c2)OCCO3)cc1OCC(N)=O`, the “activity change, negative = inhibition” value is -8.83%.
For `COc1ccccc1OCCOc1ccc(/C=N/n2cnnc2)cc1`, the “activity change, negative = inhibition” value was -5.09%.
`O=C(CSc1nc2c(cnn2-c2ccc(F)cc2)c(=O)[nH]1)N1CCCCCC1`: the “activity change, negative = inhibition” value was 1.33%.
Take `CCCC(=O)Nc1ccc2c(c1)nc1n2CCSC1`: the “activity change, negative = inhibition” value is -13.7%.
On the same count and under the same terms, the result for `O=C(NCc1cn2ccsc2n1)Nc1cccc(Cl)c1` reads 1.2%.
As to `CCOC(=O)Cc1csc(NC(=O)Nc2ccccc2)n1`, the Potency was 12.6 µM (active).
Regarding `COc1ccc(OC)c([C@H](O)CNC(=O)CN)c1`, the activity change, negative = inhibition is 3.26% [at 25.5 µM].
With `C=CCn1c(C)cc(C(=O)CN2C(=O)c3ccccc3C2=O)c1C`, the Potency was 3.98 µM (active).
On to `CC(=NCC1CCCO1)c1c(O)[nH]c(=O)[nH]c1=O` (stereo not drawn), for which the “activity change, negative = inhibition” value is 1.78%.
With `Nc1nc(SCCOc2ccccc2)n[nH]1`, the “activity change, negative = inhibition” value is -14.9%.
With `COc1ccc(-c2nc3n(c2Br)CCC3)cc1`, the Potency was 12.6 µM (active).
Turning to `O=C(CS(=O)(=O)Cc1ccccc1)NCC1CCCO1` (stereo not drawn), the “activity change, negative = inhibition” value is 1.3%.
In the case of `CCCOc1ccc(-c2nc(N)n[nH]2)cc1`, the Potency is 15.8 µM (active).
As for `O=C(c1cc(-c2cccs2)on1)N1CCCCC1`, the Potency was 15.8 µM (active).
With `O=C(NCc1ccccn1)c1cc2ccccc2oc1=O`, the “activity change, negative = inhibition” value was -11.1%.
On the same count and under the same terms, the result for `O=C(Oc1cccnc1)c1cc2ccccc2oc1=O` reads -3.47%; that for `CNc1nc(-c2ccccc2OC)nc2ccccc12`, -0.211% [at 2.29 µM]; that for `CCC(=O)Nc1ccc(C(=O)CSc2nnc(CNc3ccc(Cl)cc3)o2)cc1OC`, -0.26%.
For the compound `CCCCOc1ccc(-c2ncc(C(=O)OCC)c(N)n2)cc1`, the “activity change, negative = inhibition” value is -1.24%.
Turning to `COc1cc(OC)c(C(=O)NC2CCCCCC2)cc1OC`, the “activity change, negative = inhibition” value is -0.721%.
In the case of `COc1ccc(N=Cc2c(O)[nH]c3ccccc23)cc1OC`, the Potency was 15.8 µM (active).
For `Cn1c2c(c(=O)n(C)c1=O)CN(Cc1ccco1)CN2`, the “activity change, negative = inhibition” value is 0.895%.
For the compound `COC(=O)C1C(=O)c2c([nH]c(C(=O)OCCSC)c2C)CC1C` (stereo not drawn), the Potency was 7.94 µM (active).
Regarding `CC(=O)OCC(=O)[C@@]1(O)CC[C@@H]2[C@H]3CCC4=CC(=O)C=C[C@]4(C)[C@]3(F)[C@@H](O)C[C@@]21C`, the “activity change, negative = inhibition” value was -2.25% [at 25.5 µM].
Take `CCCCCC(=O)Nc1ccc2oc(-c3ccncc3)nc2c1`: the “activity change, negative = inhibition” value is 2.79%.
With `Cc1c(NC(=O)Nc2ccccc2Cl)sc(=S)n1C`, the “activity change, negative = inhibition” value is 0.0836%.
For `O=C(Cn1[nH]c(=O)c2ccccc2c1=O)Nc1cccc(-c2nnc3n2CCCCC3)c1`, the “activity change, negative = inhibition” value was 1.94%.
Take `Clc1ccc(Nc2nc(-c3cccs3)cs2)nc1`: the “activity change, negative = inhibition” value is 2.83%.
In the case of `Cc1nnc(SCc2ccc(C(=O)c3ccc(Cl)cc3)o2)n1-c1ccccc1`, the Potency was 12.6 µM (active).
In the case of `O=C(O)CS(=O)c1ccc2c3c(cccc13)C(=O)c1ccccc1-2` (stereo not drawn), the activity change, negative = inhibition is -1.48% [at 11.4 µM].
As for `C#CC(C)(C)NC(=O)CSc1nc2c(c(=O)n(C)c(=O)n2C)n1CCCC`, the “activity change, negative = inhibition” value is -6.83%.
On to `CCOP1(=O)C=C(C(C)(C)C)OC1c1ccc(F)cc1` (stereo not drawn), for which the “activity change, negative = inhibition” value is -0.946%.
For `COc1ccc(C(=O)Nc2cccnc2)cc1C(=O)Nc1cccnc1`, the “activity change, negative = inhibition” value was 1.27% [at 25.5 µM].
In the case of `Cc1cc(=O)n2c3c(cccc13)CCC2`, the “activity change, negative = inhibition” value is 1.64%.
Regarding `Nc1ccc(-c2nnc(-c3ccc(-c4ccccc4)cc3)o2)cc1`, the “activity change, negative = inhibition” value is -12.2%.
Still for that read-out and setting: the result for `Cc1cc(Cl)c(S(=O)(=O)NCC2CCCO2)cc1OCC(N)=O` (stereo not drawn) reads 0.983%.
As to `Oc1ccc(-c2csc(Nc3cccnc3)n2)cc1`, the “activity change, negative = inhibition” value was -8.52%.
On to `CCCn1c(=O)c2ccccc2n2c(SCC(=O)/C(C#N)=C(\C)N)nnc12`, for which the “activity change, negative = inhibition” value is -0.672%.
On to `O=C(c1ccncc1)N1CCC2(CCCN(C(c3ccccc3)c3ccccc3)C2)CC1`, for which the activity change, negative = inhibition is -0.104% [at 11.4 µM].
Take `CC[C@H](c1ccccc1)c1cc(C(C)(C)C)cc(C(C)(C)C)c1O`: the activity change, negative = inhibition was 2.75% [at 11.4 µM].
